Source: the OligoGym collection

The sequences below were run against ZHX1 (assay: pooled miR-30 sensor sort-seq; sequence = guide strand). Details: shRNA.
Further: reference of the scale not given here.

Row | Sequence | sensor-assay potency score (higher = more potent)
1 | TAACTATGTCTGTTCTAGCAAG | -1.35
2 | TTGCTCATTAAGAAACTTGTGC | -0.28
3 | TTAAACTGAACATTTCTTCTAC | 0.706
4 | TAAATTAGTATGAACTTTCAGT | -0.00447
5 | TAAGTATACATTTACTACGTGA | -0.517

What follows are sequences tested against ZIC5 in the same assay as above. Details: shRNA.

Row | Sequence | sensor-assay potency score (higher = more potent)
6 | TAGTAGGGCTTGTCACTGGTGT | -0.153
7 | TCATCTTCAGTCTCAGAGGTGG | -0.487
8 | TCGAATCTTGCAGTAGTAGGGC | 0.408
9 | TGTATGAGTACGCTTGTGGATC | -1.35
10 | TGAATCTTCATGTGCTTCCTCA | -0.349
11 | TTGGTGGTGGTGTAGCCCGAGA | -1.57
12 | TGTCATATTCTGAAGCGGCTGG | 0.253
13 | ATGAGTACGCTTGTGGATCTTG | -0.744
14 | TTGCAGATGAGCTCCTGCTTGA | -0.229
15 | TTTGTCACAGCCTCGAATCTTG | -0.0738
16 | TTGAGGTTGGTCACCTGAGGGG | -0.565

These sequences were tested against ZKSCAN4 in the same assay as above. Details: shRNA.

Row | Sequence | sensor-assay potency score (higher = more potent)
17 | TGAACTTTGAGCAAAACTCTTT | -0.0856
18 | TAGTCTGTATTTCACCACCAAG | -1.77
19 | TTTATCACCATGAATCCTCTGA | 0.54
20 | TTGACTGGAGGCAAGTCCCTGC | 0.176
21 | TGAGCTGTGACTGAAGACCTTA | 0.0781
22 | TTCTGCTTTCTTTGTAACCTGC | -0.00454
23 | TTCATGCTTGAACAGAGCCTTC | -1.41
24 | AACCTGGAGAACTCTATCGTGT | -0.756
25 | TTCAATAAGACTTCTATTCCGT | 0.355
26 | TTCCACAGTCTTCACATTCATA | -1.13
27 | TACCATTGCATCTTCTCTGCAG | 0.382
28 | TTTAGGTCCTACAACTTCCAGA | -0.127

What follows are sequences tested against ZMAT2 in the same assay as above. Details: shRNA.

Row | Sequence | sensor-assay potency score (higher = more potent)
29 | TTTATTGGGAACTCAGGTGGGC | 0.402
30 | TTTCTTGTACGCTTTGGCCTTT | -0.519
31 | TTCTTTTCTCTCTCTTCCGTGA | -0.461
32 | AAAATCATAATCCTTCTGCTTC | -0.213
33 | TTCTCTTTCTTGTACGCTTTGG | -0.566
34 | TTTCTCTTTCTTGTACGCTTTG | -0.653
35 | TTGGATTCCAAGTCCACCTTGT | 0.567
36 | TTCCTCAAAATCATAATCCTTC | 0.481
37 | TACCTCTGCAATCTGTGCCCTC | -0.418
38 | TTCTCTGATGTTTCTTTCCATT | -1.41
39 | TTCTTGTTGACCTCAAAACGTT | -0.905
